bovine MsrA act – bovine methionine sulfoxide reductase A activation | activation, % at 10.6 µM | purified bovine MsrA, absorbance read-out | 0.3% of 360,000 active; in the data active = activation above about 7.5%;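 also: 0% = vehicle and 100% = reference activator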
rCAG RNA binder – r(CAG) repeat RNA binding; 1.3% of 370,000 active; inhibition, % at 3 µM; AID 651821; TO-PRO-1 dye displacement fluorescence;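 active = inhibition above the plate cutoff, the mean of all test compounds on that plate plus 3 SD, cut at about 35% in these data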;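 also: 0% = DMSO alone and 100% = 100 µM mitoxantrone as full dye displacement; higher means more dye released from RNA so lower well fluorescence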
NadD inh – NadD (S. aureus) enzyme inhibition; purified NadD enzyme, colorimetric absorbance read-out; inhibition, % at 20 µM; 0.78% of 360,000 active; AID 602399; in the data active = inhibition above about 26%
MsrA inhibitor – inhibits bovine methionine sulfoxide reductase A. purified bovine MsrA, absorbance read-out. inhibition, % at 15.5 µM. 0.75% of 360,000 active. AID 651718; in the data active = inhibition above about 4.5%;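 also: 0% = vehicle wells with enzyme and 100% = reference inhibitor wells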
rCAG binder conf – r(CAG) RNA repeat binding, confirmation; shares compounds with rCAG RNA binder; TO-PRO-1 dye displacement fluorescence; inhibition, % at 3 µM; 70% of 4,300 active; AID 652065;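 active = inhibition above a per-plate cutoff, the mean inhibition of sample wells plus 3 SD, cut at about 35% in these data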;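 also: loss of TO-PRO-1 fluorescence as compound displaces dye from 1x1 AA loop RNA; 0% = DMSO only wells and 100% = 100 µM mitoxantrone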
dCAG dye counter – counter-screen for rCAG RNA binders: DNA CAG dye complex inhibitors; inhibition, % at 3 µM; shares compounds with rCAG RNA binder; d(CAG) DNA oligo TO-PRO-1 dye displacement, fluorescence; 94% of 4,300 active;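 active = inhibition above its plate's cutoff, the mean test-well inhibition plus 3 SD, cut at about 4.8% in these data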;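 also: 0% = DNA dye mix with DMSO and 100% = 100 µM mitoxantrone; hits displace the dye from DNA and so lower well fluorescence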
dCAG dye DR – counter-screen for rCAG binders: inhibitors of DNA CAG TO-PRO-1 complex. 20% of 250 active. shares compounds with rCAG RNA binder. DNA CAG/GTC duplex TO-PRO-1 dye displacement fluorescence. IC50, µM; in the data active = IC50 below about 10 µM
The depositor's hits bear a star; i = inactive; · = no result given. The list is not random: actives were taken first. Their share in the collection is about 2.7%.

SMILES	bovine MsrA act	rCAG RNA binder	NadD inh	MsrA inhibitor	rCAG binder conf	dCAG dye counter	others
CCCOc1cccc(C(=O)NC(=S)Nc2ccccc2)c1	-3	2	0	-1	·	·
Cc1ccccc1OCCSc1nnc(-c2ccncc2)n1C	5	-3	-4	1	·	·
O=C(Nc1cc(S(=O)(=O)N2CCCCC2)ccc1Cl)c1ccccc1NS(=O)(=O)c1ccc(F)cc1	-3	89*	16	0	89*	65*
COC(=O)[C@]12C[C@H](CC(=O)N3CCC(c4ccccc4)CC3)C(=O)N(CCC3=CCCCC3)C1=C[C@H](C(C)(C)C)O[C@@H]2C	·	5	·	0	·	·
Cc1cc(NS(=O)(=O)c2ccc(NC(=O)C(c3ccccc3)c3ccccc3)cc2)no1	-11	59*	-2	-1	47*	18*
COc1ccc(C2CC(=O)Oc3cc(O)cc(O)c32)cc1 (stereo unspecified)	-9	1	-4	1	·	·
C[C@H](CO)N1C[C@H](C)[C@@H](CN(C)S(=O)(=O)c2ccccc2F)Oc2ncc(C#Cc3cccnc3)cc2C1=O	-1	4	12	1	·	·
N#C/C(=C(/O)CN1CCOCC1)c1nc(-c2ccccc2)cs1	-4	24	5	1	·	·
Cc1nc(-c2ccccc2)sc1C(=O)NS(=O)(=O)c1ccc(CN2CCN(c3ccccc3)CC2)cc1	-2	83*	22	0	81*	45*
CC(=O)N1CCC2(CC1)CC(=O)c1cc(OCC(=O)N3CCOCC3)ccc1O2	-4	0	-3	0	·	·
O=C(Nc1cccc([N+](=O)[O-])c1)c1cc2ccccc2cc1O	-10	39*	16	1	37*	16*
CCOC(=O)C1=C(C)N=c2s/c(=C\c3ccc(OCC(=O)O)cc3)c(=O)n2C1c1ccccc1 (stereo unspecified)	1	75*	14	1	77*	35*
COc1ccccc1/C=C1\SC(=S)N(CCC(=O)Nc2ccc(C(=O)O)c(O)c2)C1=O	-2	91*	14	1	85*	59*
O=C1NC(Cc2ccc(O)cc2)c2nc3ccccc3c(=O)n2-c2ncccc21 (stereo unspecified)	-5	1	2	0	·	·
O=C(Nc1ccc(S(=O)(=O)N2CCOCC2)cc1)c1ccccc1	-1	·	-5	·	·	·
Cc1nnc(SCC(=O)N2CCN(c3cccc(Cl)c3)CC2)n1C1CC1	-1	1	0	0	·	·
COc1nc(N)nc2c1ncn2C1OC(CO)CC1O (stereo unspecified)	-1	-1	-1	0	·	·
Cc1ccc(NC(=S)NNC(=O)c2ccc(N3CCOCC3)c([N+](=O)[O-])c2)cc1C	-2	58*	5	1	61*	26*
NC1=NC(=O)C(=Cc2ccccc2)S1	-11	3	1	4	·	·
C/C(=N\N=C(/N)SC1CC(=O)N(c2ccc(Cl)c(Cl)c2)C1=O)c1cccs1 (stereo unspecified)	-2	24	23	0	·	·
N#CC1=C(N)n2c(s/c(=C\c3ccco3)c2=O)=C(C#N)C1c1ccco1 (stereo unspecified)	-5	54*	50*	3	38*	18*	dCAG dye DR=i
Cc1cc(N2C(=O)C(O)=C(C(=O)c3cc4ccccc4o3)C2c2ccc(Cl)cc2)no1 (stereo unspecified)	-1	56*	13	1	75*	38*
CCOC(=O)CSc1nc2c(sc(=S)n2-c2ccccc2)c(=O)n1-c1ccc(OC)cc1OC	-8	10	11	2	·	·
CC(=O)c1ccc2c(c1)C1C=CCC1C(c1cc3c(cc1Br)OCO3)N2 (stereo unspecified)	-7	5	20	1	·	·
O=S(=O)(NC1CCN(S(=O)(=O)c2ccc3c(c2)OCCO3)C1)c1c(F)cccc1F (stereo unspecified)	-1	5	-2	0	·	·
SMILES	bovine MsrA act	rCAG RNA binder	NadD inh	MsrA inhibitor	rCAG binder conf	dCAG dye counter	others
Cc1ccccc1S(=O)(=O)NC(=O)C1(C)CCN1C(=O)c1ccccc1CCc1ccccc1 (stereo unspecified)	-6	50*	3	0	41*	10*
Cc1ccc2nc(-c3ccc(NS(=O)(=O)c4ccc(F)cc4)cc3)sc2c1	-10	48*	1	2	60*	24*
Cc1cc(C(F)(F)F)n(-c2nc(C(=O)NNS(=O)(=O)c3ccccc3[N+](=O)[O-])cs2)n1	-2	45*	9	0	27	8.6*
COc1ccc(C=NNC(=O)Cc2cc(=O)[nH][nH]2)c(OC)c1	·	15	·	·	·	·
CCSCCc1nnc(NC(=O)Nc2cccc(C(F)(F)F)c2)s1	-3	38*	0	1	27	19*
CC1CCc2sc3c(c2C1)c(=O)n(CC(=O)O)c(=O)n3Cc1ccc(Cl)cc1 (stereo unspecified)	-1	54*	1	-1	49*	13*
CC(C)C[C@@H](CN1CCC[C@@H]1CN1C(=O)C(=O)NC[C@@H]1Cc1ccccc1)N1C[C@H](Cc2ccc(O)cc2)N(CC2CCCCCC2)C(=O)C1=O	-2	8	24	1	·	·
COC(=O)[C@]12C[C@H](CC(=O)NCC3CCCCC3)C(=O)N(Cc3ccccc3)C1=C[C@H](C1CCCC1)O[C@@H]2C	·	1	·	0	·	·
Cc1cc(N2C(=O)C(O)=C(C(=O)c3cc4ccccc4o3)C2c2cccc(Cl)c2)no1 (stereo unspecified)	-2	60*	14	1	71*	32*	dCAG dye DR=5.7*
Cc1cc(-n2c(=S)sc3c(=O)n(-c4ccc(F)cc4)c(SCC(=O)O)nc32)ccc1Cl	-4	48*	-3	3	38*	12*
Cc1nn(-c2ccccc2)c(Cl)c1/C=C(\CC(=O)O)c1nc2ccccc2s1	-2	42*	5	3	43*	13*
Oc1ccc(/C=N/Nc2ccc(C(F)(F)F)cn2)c(O)c1	-5	12	-11	4	·	·
O=C(NC1CC1)c1cccc2c1C(=O)c1ccc(N3CCC(N4CCCCC4)CC3)cc1S2(=O)=O	-2	1	2	0	·	·
COc1cccc2c1C(=O)C=C(C)C2=O	4	0	0	0	·	·
COc1ccc(-n2c(SCC(=O)Nc3ccc(S(=O)(=O)Nc4nccs4)cc3)nnc2-c2ccccc2)cc1	·	78*	·	·	72*	37*
O=C(O)c1cccc(Nc2nc3ccccc3nc2NS(=O)(=O)c2ccccc2)c1	-4	36*	4	3	39*	12*
Cc1cc(NS(=O)(=O)c2ccc(NC(=S)NC(=O)c3ccc(Br)cc3)cc2)no1	-4	57*	7	1	47*	16*
COc1ccc2c(c1)cc(C(=O)N/N=C/c1c(O)c(C(=O)O)cc3ccccc13)n2C	-3	91*	9	1	89*	68*
CC(C)c1cc(C(=O)NNC(=S)NCc2ccco2)c(O)c(C(C)C)c1	0	65*	3	0	58*	24*
Cc1nn(CCc2nn[nH]n2)c2nc(-c3ccccc3)cc(C(F)(F)F)c12	-2	44*	10	1	25	3
CCOC(=O)C1=C(C)Nc2ccccc2N/C1=N\S(=O)(=O)c1ccc(Cl)cc1	-5	35*	-2	1	27	4.9*
Cc1ccc(S(=O)(=O)N2[C@@H](c3ccc(Br)cc3)C(C(=O)O)=CC[C@H]2c2cccs2)cc1	-8	74*	3	0	66*	29*
CCS(=O)(=O)C1=NN2C(=N)/C(=C\c3ccc(OCCOc4cccc(OC)c4)c(OC)c3)C(=O)N=C2S1	-2	49*	18	0	91*	76*

Assay outcomes from PubChem BioAssay.
